Only some compounds are listed: those with a hit (about 3.4% of all), similar ones and a draw of the others.
proKLK7 act: activates the human kallikrein-7 zymogen | P49862 | purified proKLK7, EDANS-DABCYL substrate fluorescence; 100% is mature enzyme control, 0% vehicle | activation, % at 7 µM | actives 0.9% (n = 370,000) | AID 652039;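 active = activation above the mean of all tested compounds plus 3 SD, computed per campaign excluding outliers beyond control limits, cut at about 13% in these data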
Target sequence (P49862 whole entry, looked up): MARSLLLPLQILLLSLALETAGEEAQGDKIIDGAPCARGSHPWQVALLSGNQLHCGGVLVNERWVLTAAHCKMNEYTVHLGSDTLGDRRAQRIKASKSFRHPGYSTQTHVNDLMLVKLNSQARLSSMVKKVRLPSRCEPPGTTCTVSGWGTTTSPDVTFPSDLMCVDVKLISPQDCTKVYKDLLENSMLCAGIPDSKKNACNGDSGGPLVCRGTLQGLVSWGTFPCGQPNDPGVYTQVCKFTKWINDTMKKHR
CendR NRP1 mod: alters CendR peptide binding to human NRP-1 | inhibition, % at 25 µM | O14786 | actives 0.85% (n = 360,000) | FAM-RPARPAR peptide binding to NRP-1, fluorescence polarization;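 active = inhibition or corrected inhibition above about 18%, plus a signal ratio from 0.5 to 1.5, limit read from the data, passing the limit was not always enough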
ADAM17 inh: inhibits human ADAM17; actives 0.83% (n = 370,000); recombinant ADAM17, EDANS/DABCYL FRET peptide cleavage; inhibition, % at 6.95 µM; P78536;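 active = inhibition above the mean of compounds lying between control limits plus 3 SD, set per campaign, cut at about 8.5% in these data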
HGIII-sPLA2 inh: Blocks human group III sPLA2 activity | QFRET BODIPY PC-A2 liposome hydrolysis, fluorescence | Q9NZ20 | actives 0.56% (n = 370,000) | inhibition, % at 12.2 µM;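 active = inhibition above mean plus 3 SD of compounds lying within the high and low control bounds, cut at about 19% in these data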
ADAM10 inh: inhibits human ADAM10; O14672; recombinant ADAM10, EDANS/DABCYL FRET peptide cleavage, 3 h; inhibition, % at 7 µM; actives 0.62% (n = 370,000); AID 720582;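 active = inhibition above a per-campaign cutoff equal to the mean of compounds falling between control-based bounds plus 3 SD, cut at about 20% in these data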
ADAM10 counter: counter-screen for ADAM17 exosite inhibitors: inhibitors of human ADAM10; shares compounds with ADAM17 inh; recombinant ADAM10, EDANS/DABCYL FRET peptide cleavage, 3 h; inhibition, % at 6.95 µM; actives 47% (n = 2,900); AID 743256;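 active = mean inhibition over the triplicate runs exceeds the activity threshold set in the earlier primary screen, cut at about 20% in these data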
ADAM17 confirm: confirmation of inhibitors of human ADAM17 | shares compounds with ADAM17 inh | recombinant ADAM17, EDANS/DABCYL QFRET peptide cleavage | inhibition, % at 6.95 µM | actives 65% (n = 2,900);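 active = mean inhibition across replicates above the hit cutoff set in the primary screen, cut at about 8.5% in these data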
Hits are given with their value; 0 = inactive; - = no result shown.

SMILES	proKLK7 act	CendR NRP1 mod	ADAM17 inh	HGIII-sPLA2 inh	ADAM10 inh	ADAM10 counter	ADAM17 confirm
Cc1ccc(S(=O)(=O)NCCC(c2ccc(F)cc2)c2ccco2)cc1 (centres undefined)	0	0	9.7	0	0	20.7	12.3
CC(C)N1CCC1(C)C(=O)Nc1ccccc1OC(F)F (centres undefined)	0	0	9.9	0	0	0	0
CCCCCC(=O)Nc1cc(N(C)C)nc2ccccc12	0	0	0	0	0	-	-
Cc1ccnc(NC(=O)c2cccc(OC(F)F)c2)n1	0	0	0	0	0	-	-
O=C(c1ccccc1)n1ccc2ccc(-c3ccc4ccn(C(=O)c5ccccc5)c4c3)cc21	0	-	0	0	0	-	-
COC(=O)[C@@]1(Cc2ccc(F)cc2)[C@H]2c3cc(C(=O)N(C)C)n(Cc4ccccc4)c3C[C@H]2CN1C(=O)c1ccccc1	0	-	9.4	0	0	0	0
COc1cccc(NC(=O)N2CC[C@@H]3[C@H]2c2cc(-c4cccc(C#N)c4)ccc2N(C)[C@@H]3CO)c1	0	-	0	0	0	-	-
COc1ccc(S(=O)(=O)N(C)C[C@H]2Oc3ccc(NS(=O)(=O)c4ccccc4)cc3CC(=O)N([C@H](C)CO)C[C@@H]2C)cc1	0	0	13	0	0	0	0
Cc1[nH]c2ccccc2c1/C=N\NC(=O)CNc1ccc2c(c1)OCO2	0	0	13	0	0	0	0
O=C(NCc1ccccc1)[C@@H]1CCCN1C(=O)[C@H]1CCCN1C(=O)c1ccc(F)cc1	0	-	0	0	0	-	-
CC[C@@]1(C(=O)OC)N[C@H](CN(C)S(=O)(=O)c2ccc(-c3ccccc3)cc2)[C@@H]2C(=O)N(C)C(=O)[C@@H]21	0	0	12.8	0	0	0	0
OC(CSc1nnnn1-c1ccccc1)Cn1c2ccccc2c2ccccc21 (centres undefined)	0	0	11.0	0	0	0	10.3
O=C(CSc1nnc(-c2ccccc2)n1-c1ccccc1)NN=Cc1ccc(-c2ccccc2)cc1	0	-	0	0	0	-	-
Cc1ccc(OCCn2c(CCNC(=O)c3ccc(F)cc3F)nc3ccccc32)cc1	-	-	0	0	0	-	-
C/C=C/c1cccc(-c2nc(C(=O)N3CCN(C)CC3)cc3c2[C@@H](CCO)N(C(=O)NC(C)C)C3)c1	0	0	0	0	0	-	-
C=C(C)c1cccc(C(C)(C)NC(=O)N2CCCC2)c1	0	0	9.1	0	0	0	0
CCN(CC)c1ccc(NC(=O)CSc2nc3ccccc3c(=O)n2-c2cc(S(=O)(=O)N(C)C)ccc2C)cc1	0	0	10	0	0	21	15
CC(C)Oc1ccc(C(=O)Nc2ccc(Cl)c(S(=O)(=O)Nc3ccc(Cl)cc3)c2)cc1	0	0	10	0	0	26	16
CCNC(=O)N(C)[C@H]1C[C@H]2c3[nH]c4c(-c5ccccc5)cccc4c3CCN2C(=O)[C@H]1[C@H](C)O	0	-	0	0	0	-	-
CCOC(=O)c1c(C)[nH]c(C)c1C(=O)COC(=O)/C=C/c1ccc(OC(F)F)cc1	0	0	9.3	0	0	21	10
CC(C)(C)NC(=O)CSc1nc(-c2ccc(F)cc2)cs1	0	0	9.1	0	0	0	0
CC(=O)Nc1ccc(SC[C@H](CC(C)C)N2CCN(CCc3ccccc3)CCC2=O)cc1	0	0	9.0	0	0	0	0
COC(=O)C1=C(C)N(Cc2ccccc2C(F)(F)F)C(=NCc2ccc(C(F)(F)F)cc2)NC1c1cccc(Cl)c1 (centres undefined)	0	-	0	0	0	-	-
O=C(OC12CCCN(C1)/C(=C/c1cccnc1)C2)c1ccco1 (centres undefined)	0	-	0	0	0	-	-
Nc1nc2ccccc2n1S(=O)(=O)c1ccccc1	0	0	9.0	0	0	0	0
Cc1ccc(Cn2cc(CN3CC=CS3(=O)=O)nn2)cc1	0	-	0	0	0	-	-

High-throughput results: PubChem, several laboratories
